Screening data deposited in PubChem by National Center for Advancing Translational Sciences (NCATS).
Only some compounds are listed: those with a hit (about 3.3% of all), similar ones and a draw of the others.
BRCT PPI green: qHTS Assay for Inhibitors of BRCT-Phosphoprotein Interaction (Green Fluorophore) | BRCA1 BRCT-phosphopeptide binding, green fluorescence polarization | Potency, µM (doses to about 76.9 µM), most hits filed as inhibitors | 0.05% of 75,000 active | AID 875, 2007
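Fluorescence polarization: His-tagged BRCT (~35 kDa BRCA1 C-terminus, 250 nM) bound to 100 nM fluorescein-labeled phosphorylated 10-aa BACH1 peptide, pH 7.3 phosphate buffer with DTT and Tween 20. Compounds incubated 12 min at room temperature; inhibition read as lowered polarization.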
HEK293 cAMP ctrl: qHTS Assay for Agonists of the Thyroid Stimulating Hormone Receptor: Activators of Intracellular cAMP Concentrations in Parental HEK 293; Potency, µM (highest dose often 57.1 µM), actives largely listed as activators; AID 938, 2007; parental HEK293 CNG cAMP sensor, membrane potential fluorescence; 2.5% of 73,000 active; also: nearly all actives have a fitted effect of over 55% in size
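Counterscreen for endogenous-receptor signalling: CNG-channel HEK 293 cells report cAMP rise by membrane depolarization. After 60 min dye equilibration with 100 uM RO 20-1724, compounds incubated 30 min before bottom-read fluorescence at 590 nm.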
Hsp90 Hop PPI: qHTS Assay for Disrupters of an Hsp90 Co-Chaperone Interaction | Hsp90 C-terminal peptide / TPR2A (Hop) interaction, human | AlphaScreen TPR2A-His6 binding biotin-Hsp90 C-terminal peptide | Potency, µM (titrated, usually from 57 µM) | 0.44% of 71,000 active; active = well fitted curve in either direction with a large enough effect; inconclusive = small, poorly fitted or top-dose-only effect, or another doubt
YjeE inh: qHTS Assay for Inhibitors of YjeE; tRNA threonylcarbamoyladenosine biosynthesis protein TsaE (Escherichia coli (strain …; purified YjeE enzyme, qHTS inhibition assay; Potency, µM; 0.05% of 71,000 active; AID 605, 2007
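Fluorescence polarization of a BODIPY Texas Red–ADP probe (2 uM) bound to purified YjeE (10 uM) was read after 15 min room-temperature incubation with compounds. Loss of polarization marks inhibitors; ADP serves as titrated control.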
TSHR ag: qHTS Assay for Agonists of the Thyroid Stimulating Hormone Receptor. Thyrotropin receptor (Homo sapiens), P16473. HEK293-CNG-TSHR cells (CNG channel as cAMP sensor), membrane potential dye, cAMP. Potency, µM (titrated, usually from 57.1 µM), actives largely listed as activators. 0.48% of 73,000 active. AID 926, 2007; active = well fitted activation curve with a large enough effect in the main read-out, with a control signal flat, not every such curve was filed as active; inconclusive = small, poorly fitted or top-dose-only effect, or a change in a side signal; inactive = no such curve, though single readings can be large or run the other way; reference of the percent scale not stated here;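 also: the control signal comes from parental cells without the receptor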
Target sequence (P16473 whole entry, looked up): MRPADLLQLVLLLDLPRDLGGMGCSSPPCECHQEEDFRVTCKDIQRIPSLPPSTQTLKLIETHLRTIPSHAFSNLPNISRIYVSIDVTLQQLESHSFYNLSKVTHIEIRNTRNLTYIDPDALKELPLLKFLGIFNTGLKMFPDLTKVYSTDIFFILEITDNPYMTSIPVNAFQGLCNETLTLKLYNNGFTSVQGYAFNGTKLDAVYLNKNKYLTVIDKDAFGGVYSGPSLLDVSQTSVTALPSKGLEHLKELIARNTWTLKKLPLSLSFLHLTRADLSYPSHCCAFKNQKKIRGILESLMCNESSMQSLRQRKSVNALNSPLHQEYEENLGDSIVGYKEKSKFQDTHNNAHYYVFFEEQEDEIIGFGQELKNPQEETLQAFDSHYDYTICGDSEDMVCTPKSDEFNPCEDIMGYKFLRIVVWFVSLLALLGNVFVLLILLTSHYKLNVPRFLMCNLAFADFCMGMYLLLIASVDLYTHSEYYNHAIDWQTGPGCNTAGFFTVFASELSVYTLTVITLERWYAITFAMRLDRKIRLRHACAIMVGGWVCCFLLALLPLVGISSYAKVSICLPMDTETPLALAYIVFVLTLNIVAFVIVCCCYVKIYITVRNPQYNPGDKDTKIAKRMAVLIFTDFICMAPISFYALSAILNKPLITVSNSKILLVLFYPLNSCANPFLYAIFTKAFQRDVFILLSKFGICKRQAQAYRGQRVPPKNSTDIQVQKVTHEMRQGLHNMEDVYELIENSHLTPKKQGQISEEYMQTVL
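cAMP rise detected as CNG-channel membrane depolarization by fluorescent dye (emission 590 nm), 30 min after compound, following 60 min dye loading containing 100 uM RO 20-1724 at room temperature. Cells: TSHR/CNG HEK 293, with parental CNG HEK 293 as control.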
BRCT PPI red: qHTS Assay for Inhibitors of BRCT-Phosphoprotein Interaction (Red Fluorophore). 0.03% of 75,000 active. BRCT-phosphopeptide binding, red fluorescence polarization. Breast cancer type 1 susceptibility protein (Homo sapiens), P38398. Potency, µM (doses to about 76.9 µM), most hits filed as inhibitors
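Rhodamine-labelled pBACH1 10-mer (100 nM) bound to BRCT domain (100 nM) at pH 7.3; compounds incubated 12 min room temperature, polarization read. Free peptide defines full inhibition; unlabelled decapeptide titrated as control.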
Of the large screens only hits and unclear results are named; the others gave an inactive call. Unless noted, calls follow the shape of the dose curve; as a rule, active = well fitted curve in the direction sought with a large enough effect; inconclusive = small, poorly fitted or top-dose-only effect, or another doubt; inactive = no such curve, though single readings can be large; an effect the other way counts as inactive or inconclusive.

O=C(c1cc2ccccc2cc1OCC(O)CN1CCCCC1)N1CCCCC1 (configuration not stated)	HEK293 cAMP ctrl inconclusive, TSHR ag inconclusive
C=CCNc1nc2c(c(=O)n(C)c(=O)n2C)n1Cc1ccc(F)cc1	HEK293 cAMP ctrl 25.1µM, TSHR ag inconclusive
CCn1c(SCC(=O)Nc2ccccc2C(=O)OC)nnc1-c1ccoc1C	HEK293 cAMP ctrl 32µM, TSHR ag inconclusive
O=c1cc(CSc2nnc(COc3ccc(Cl)cc3)o2)c2ccccc2[nH]1	HEK293 cAMP ctrl 25µM, TSHR ag inconclusive
COC(=O)[C@@]1(Cc2ccccc2)[C@H]2c3cc(C(=O)N(C)C)n(CCF)c3C[C@H]2CN1C(=O)c1ccccc1	HEK293 cAMP ctrl 25.1µM, TSHR ag inconclusive
Cc1cc(C)nc(SCc2nnc(SCC(=O)Nc3cc(C(F)(F)F)ccc3Cl)o2)n1	HEK293 cAMP ctrl inconclusive, TSHR ag inconclusive
Cn1cccc1C(=O)N1CCC[C@@]2(CCN(c3ccccn3)C2)C1	none
CCCn1c(-c2ccc(F)cc2)nc2c(N3CCN(C)CC3)nc(C)nc21	HEK293 cAMP ctrl 16µM, TSHR ag inconclusive
COc1ccc(C(=O)Nn2c(SCC(=O)NCc3ccco3)nc3ccccc3c2=O)cc1	HEK293 cAMP ctrl 20µM, Hsp90 Hop PPI inconclusive, TSHR ag inconclusive
COc1cccc(OCc2nnc(SCC(=O)OC3CCCCC3)n2C)c1	HEK293 cAMP ctrl 16µM, TSHR ag inconclusive
COc1cccc(-c2nnc(SCC(=O)OC(C)C)n2Cc2ccco2)c1	HEK293 cAMP ctrl 16µM, TSHR ag inconclusive
O=C1C2C3C=CC(C2C(=O)N1CN1CCOCC1)C1C2C(=O)N(CN4CCOCC4)C(=O)C2C31 (configuration not stated)	Hsp90 Hop PPI inconclusive
CN1CCN(c2ccccc2NC(=O)c2cc(Br)ccc2Cl)CC1	none
O=C(O)C1CCCN1S(=O)(=O)c1cccc2cccnc12 (configuration not stated)	none
COc1ccc(C(=O)COC(=O)c2ccco2)cc1	none
Cc1occc1C(=O)N1CCN(S(C)(=O)=O)CC1	none
CCOc1ccc(CCNC(=O)Cn2c(-c3nonc3N)nc3ccccc32)cc1OCC	HEK293 cAMP ctrl inconclusive, TSHR ag inconclusive
OC[C@@H]1O[C@@H](N2CCN([C@@H]3O[C@@H](CO)[C@@H](O)[C@H](O)[C@H]3O)CC2)[C@@H](O)[C@H](O)[C@H]1O	none
CCCCn1c(CN(C)Cc2ccccc2)nc2c1c(=O)n(C)c(=O)n2C	HEK293 cAMP ctrl 15.8µM, TSHR ag inconclusive
COc1ccc(OC)c(C2OCCC=CC2C)c1 (configuration not stated)	none (no result: Hsp90 Hop PPI, YjeE inh)
CCOC(=O)c1[nH]c(C)c(CN(CCc2ccccc2)S(C)(=O)=O)c1C	TSHR ag 32µM
CCc1nnc(NC(=O)CSc2nnc(COc3ccccc3)n2-c2ccc(C)cc2)s1	HEK293 cAMP ctrl inconclusive, TSHR ag inconclusive
Cc1ccc(C2C3CSCC=C3C(C#N)=C(N)C2(C#N)C#N)cc1 (configuration not stated)	TSHR ag 25µM
CC12C=C(/C=C/CCc3ccco3)C(C)(C1)C(CCc1ccco1)CC2=O (configuration not stated)	none (no result: Hsp90 Hop PPI, YjeE inh)
Cn1c(=O)c2c(-c3ccccc3)n(-c3ccccc3O)cc2n(C)c1=O	none
CCCC(c1nnnn1C1CCCCC1)N1CCN(C2CCCC2)CC1 (configuration not stated)	HEK293 cAMP ctrl 15.8µM, TSHR ag inconclusive
ICCc1ccccc1	Hsp90 Hop PPI inconclusive
COc1ccc(-c2nnc(CSc3nc4ccccc4c(=O)n3CC(C)C)o2)cc1OC	HEK293 cAMP ctrl 7.9µM, TSHR ag inconclusive
Cc1ccc(OCc2nnc(SCc3nc4ccccc4[nH]3)n2Cc2ccco2)cc1	HEK293 cAMP ctrl 32µM, TSHR ag inconclusive
Cc1ccc(OCc2nnc(SCC(=O)c3ccccc3)n2Cc2ccco2)cc1	HEK293 cAMP ctrl inconclusive, TSHR ag inconclusive
COc1cc(-c2nnc(CSc3nc4ccccc4s3)o2)cc(OC)c1OC	HEK293 cAMP ctrl 32µM, TSHR ag inconclusive
C/C(=C\CNc1ncnc2c1ncn2[C@@H]1O[C@@H](CO)[C@@H](O)[C@H]1O)CO	none (no result: BRCT PPI green, BRCT PPI red)
COc1ccc(-c2c3c(=O)n(C)c(=O)n(C)c3cn2-c2cc(OC)ccc2OC)cc1	TSHR ag 25µM
Cc1nc2ncnn2c(N2CCC(C(=O)NC3CCCC3)CC2)c1Cc1ccccc1	none
NC(=O)CSc1cn(CCNC(=O)c2cccs2)c2ccccc12	TSHR ag 31.6µM
C/C(CCN1CCc2nc(-c3ccccc3)c(-c3ccccc3)cc2C1)=N\OC[C@@H](O)COCc1ccco1	none (no result: Hsp90 Hop PPI, YjeE inh)
COc1ccc2[nH]c(=O)c(C(c3nnnn3C(C)(C)C)N(Cc3ccco3)CC3CCCO3)cc2c1 (configuration not stated)	HEK293 cAMP ctrl 16µM, TSHR ag inconclusive
O=C1CSC(c2cn(-c3ccccc3)nc2-c2cc3ccccc3oc2=O)N1Cc1ccco1 (configuration not stated)	none (no result: TSHR ag)
C=C1C(=O)C=C2CN(C(=O)c3ccccc3)[C@@](Cc3ccc(OC)cc3)(C(=O)OC)[C@@H]12	HEK293 cAMP ctrl inconclusive, YjeE inh inconclusive, TSHR ag inconclusive
COC(=O)c1ccc(CSc2nc3ccccc3c(=O)n2Cc2ccco2)o1	HEK293 cAMP ctrl 7.9µM, TSHR ag inconclusive
c1ccc(-c2nnc(CN3CCCc4ccccc43)o2)cc1	none (no result: TSHR ag)
CCCCOn1c(C)c(C(=O)OCC)c2c3nonc3ccc21	HEK293 cAMP ctrl 12.6µM, Hsp90 Hop PPI 31.6µM, TSHR ag inconclusive
O=C(c1ccco1)N1CCC2(CCN(Cc3ccccc3)CC2)CC1	none
CCOC(=O)Cn1nnnc1C(CC)N(Cc1cc2ccc(C)cc2[nH]c1=O)C1CCCC1 (configuration not stated)	HEK293 cAMP ctrl 15.8µM, TSHR ag inconclusive
CC(C)CC(c1nnnn1CC1CCCO1)N1CCN(c2cccc(Cl)c2)CC1 (configuration not stated)	HEK293 cAMP ctrl 12.6µM, TSHR ag inconclusive
COc1cc(Cn2c(-c3nonc3N)nc3ccccc32)ccc1C	HEK293 cAMP ctrl 25.1µM, TSHR ag inconclusive
